Source: the supplement of paper PMC10849652
About 8,800 targets were measured; listed, in parts, are those with a hit and a random draw of the rest. About 0.5% of all pairs of compound and target were hits.

What follows are targets tested with Cc1ccc(NC(=O)c2ccc(CN3CC[C@H](N(C)C)C3)c(C(F)(F)F)c2)cc1Nc1nccc(-c2cncnc2)n1 [bafetinib] (assay: log2 fold change, soluble protein after heating vs DMSO (PISA); higher = thermal stabilisation; K562 lysate, 10 uM; active = over 0.2 and 3.5 SD of the protein, either way, in both replicates (recomputed)).
Outline: (§1)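 Thermal stability, expressed as log-two fold change relative to solvent controls, is given from duplicates. Crude K562 extract in PBS pH 7.4 with 1 mM MgCl2, at 1 mg/mL protein, was treated with 10 μM compound for 30 min and heated in aliquots for 3 min across 48°C-58°C. After pooling, adjustment to 0.5% NP-40 at 4°C and centrifugation at 21,000xg for 90 min, supernatant protein was measured by TMTpro 16plex LC-MS/MS with channel sums equalised.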

UniProt Q8IZ21, sequence (Q8IZ21 whole entry, looked up): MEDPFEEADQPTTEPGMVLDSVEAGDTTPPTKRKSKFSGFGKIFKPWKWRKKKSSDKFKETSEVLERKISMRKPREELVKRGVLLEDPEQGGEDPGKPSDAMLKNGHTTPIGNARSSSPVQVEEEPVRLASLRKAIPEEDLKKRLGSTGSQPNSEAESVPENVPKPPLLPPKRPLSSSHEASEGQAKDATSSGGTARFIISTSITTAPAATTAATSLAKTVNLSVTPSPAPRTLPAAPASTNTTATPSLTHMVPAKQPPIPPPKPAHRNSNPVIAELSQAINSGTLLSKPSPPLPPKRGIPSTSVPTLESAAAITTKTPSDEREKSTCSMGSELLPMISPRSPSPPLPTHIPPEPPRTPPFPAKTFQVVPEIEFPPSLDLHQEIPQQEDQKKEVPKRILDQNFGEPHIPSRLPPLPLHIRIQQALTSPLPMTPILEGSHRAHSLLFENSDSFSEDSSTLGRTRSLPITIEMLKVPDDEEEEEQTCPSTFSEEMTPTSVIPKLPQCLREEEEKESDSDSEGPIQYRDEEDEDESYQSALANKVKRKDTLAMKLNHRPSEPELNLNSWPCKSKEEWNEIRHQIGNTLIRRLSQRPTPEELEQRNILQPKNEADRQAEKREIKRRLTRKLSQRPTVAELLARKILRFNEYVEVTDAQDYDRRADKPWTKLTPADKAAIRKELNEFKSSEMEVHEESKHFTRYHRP
UniProt Q8TCD6, sequence (Q8TCD6 whole entry, looked up): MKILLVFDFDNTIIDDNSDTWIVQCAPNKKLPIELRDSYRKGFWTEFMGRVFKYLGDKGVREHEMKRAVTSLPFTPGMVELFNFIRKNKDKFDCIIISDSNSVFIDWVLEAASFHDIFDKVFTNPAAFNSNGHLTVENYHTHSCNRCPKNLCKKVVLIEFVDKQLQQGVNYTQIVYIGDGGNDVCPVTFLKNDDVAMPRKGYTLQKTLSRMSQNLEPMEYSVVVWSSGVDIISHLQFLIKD
UniProt Q8N4L2, sequence (Q8N4L2 whole entry, looked up): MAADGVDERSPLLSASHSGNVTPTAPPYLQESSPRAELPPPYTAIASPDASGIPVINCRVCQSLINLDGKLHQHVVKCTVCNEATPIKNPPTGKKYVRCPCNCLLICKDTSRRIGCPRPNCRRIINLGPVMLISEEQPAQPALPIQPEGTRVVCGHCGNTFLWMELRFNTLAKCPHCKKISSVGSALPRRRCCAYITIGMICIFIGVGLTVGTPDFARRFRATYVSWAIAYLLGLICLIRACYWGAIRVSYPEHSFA
UniProt P46020, sequence (P46020 whole entry, looked up): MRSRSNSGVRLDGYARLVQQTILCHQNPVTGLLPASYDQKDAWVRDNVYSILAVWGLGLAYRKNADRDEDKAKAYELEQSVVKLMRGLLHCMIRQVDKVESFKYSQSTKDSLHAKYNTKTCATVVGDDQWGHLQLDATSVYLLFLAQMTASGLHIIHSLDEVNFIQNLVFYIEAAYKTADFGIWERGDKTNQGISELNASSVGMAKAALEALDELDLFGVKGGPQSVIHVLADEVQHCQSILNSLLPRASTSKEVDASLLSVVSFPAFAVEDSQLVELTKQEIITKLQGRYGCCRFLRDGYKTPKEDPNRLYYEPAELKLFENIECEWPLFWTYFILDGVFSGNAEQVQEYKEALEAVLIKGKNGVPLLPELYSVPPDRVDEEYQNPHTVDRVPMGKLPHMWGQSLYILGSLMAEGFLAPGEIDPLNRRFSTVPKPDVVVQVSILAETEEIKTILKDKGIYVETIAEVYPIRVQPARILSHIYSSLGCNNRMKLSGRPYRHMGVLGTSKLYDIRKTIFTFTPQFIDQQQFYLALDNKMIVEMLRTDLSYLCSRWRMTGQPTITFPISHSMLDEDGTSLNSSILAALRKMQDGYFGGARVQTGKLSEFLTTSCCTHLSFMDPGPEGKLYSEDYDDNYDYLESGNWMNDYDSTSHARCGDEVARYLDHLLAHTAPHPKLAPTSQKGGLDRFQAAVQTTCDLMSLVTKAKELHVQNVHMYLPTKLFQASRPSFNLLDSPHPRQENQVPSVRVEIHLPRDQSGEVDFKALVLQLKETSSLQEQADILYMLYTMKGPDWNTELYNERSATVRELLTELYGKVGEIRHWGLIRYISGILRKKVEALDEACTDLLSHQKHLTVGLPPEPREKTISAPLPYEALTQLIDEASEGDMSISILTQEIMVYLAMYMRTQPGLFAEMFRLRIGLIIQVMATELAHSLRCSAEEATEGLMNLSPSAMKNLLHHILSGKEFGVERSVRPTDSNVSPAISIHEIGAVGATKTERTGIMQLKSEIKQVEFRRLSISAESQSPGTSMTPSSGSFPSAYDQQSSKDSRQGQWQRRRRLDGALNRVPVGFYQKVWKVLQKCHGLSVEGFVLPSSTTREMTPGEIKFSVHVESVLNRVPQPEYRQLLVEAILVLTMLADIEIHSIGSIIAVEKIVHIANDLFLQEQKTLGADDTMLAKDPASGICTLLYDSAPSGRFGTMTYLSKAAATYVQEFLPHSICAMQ
UniProt Q15054, sequence (Q15054 whole entry, looked up): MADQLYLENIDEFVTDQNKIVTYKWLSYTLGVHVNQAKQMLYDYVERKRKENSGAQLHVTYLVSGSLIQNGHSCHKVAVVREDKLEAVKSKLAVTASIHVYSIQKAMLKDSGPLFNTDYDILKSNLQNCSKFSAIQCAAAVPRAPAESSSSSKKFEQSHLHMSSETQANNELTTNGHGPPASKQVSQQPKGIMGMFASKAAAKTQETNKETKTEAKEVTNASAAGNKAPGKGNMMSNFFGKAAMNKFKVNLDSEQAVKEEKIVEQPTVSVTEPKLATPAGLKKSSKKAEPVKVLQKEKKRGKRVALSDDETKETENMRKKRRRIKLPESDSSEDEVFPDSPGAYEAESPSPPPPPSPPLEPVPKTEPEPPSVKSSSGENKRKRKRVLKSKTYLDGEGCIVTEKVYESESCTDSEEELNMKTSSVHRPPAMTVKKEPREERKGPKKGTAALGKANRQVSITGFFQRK
UniProt P57721, sequence (P57721 whole entry, looked up): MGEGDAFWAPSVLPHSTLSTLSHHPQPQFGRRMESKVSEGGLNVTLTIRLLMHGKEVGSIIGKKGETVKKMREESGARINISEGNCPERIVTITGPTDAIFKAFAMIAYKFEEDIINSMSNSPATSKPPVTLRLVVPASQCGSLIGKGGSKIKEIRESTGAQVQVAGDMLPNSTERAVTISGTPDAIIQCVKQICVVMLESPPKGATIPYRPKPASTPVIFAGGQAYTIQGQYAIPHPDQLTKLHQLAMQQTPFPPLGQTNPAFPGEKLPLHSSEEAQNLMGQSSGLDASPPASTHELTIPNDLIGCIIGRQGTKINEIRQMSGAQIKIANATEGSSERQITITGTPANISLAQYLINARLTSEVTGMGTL
UniProt Q29RF7, sequence (Q29RF7 whole entry, looked up): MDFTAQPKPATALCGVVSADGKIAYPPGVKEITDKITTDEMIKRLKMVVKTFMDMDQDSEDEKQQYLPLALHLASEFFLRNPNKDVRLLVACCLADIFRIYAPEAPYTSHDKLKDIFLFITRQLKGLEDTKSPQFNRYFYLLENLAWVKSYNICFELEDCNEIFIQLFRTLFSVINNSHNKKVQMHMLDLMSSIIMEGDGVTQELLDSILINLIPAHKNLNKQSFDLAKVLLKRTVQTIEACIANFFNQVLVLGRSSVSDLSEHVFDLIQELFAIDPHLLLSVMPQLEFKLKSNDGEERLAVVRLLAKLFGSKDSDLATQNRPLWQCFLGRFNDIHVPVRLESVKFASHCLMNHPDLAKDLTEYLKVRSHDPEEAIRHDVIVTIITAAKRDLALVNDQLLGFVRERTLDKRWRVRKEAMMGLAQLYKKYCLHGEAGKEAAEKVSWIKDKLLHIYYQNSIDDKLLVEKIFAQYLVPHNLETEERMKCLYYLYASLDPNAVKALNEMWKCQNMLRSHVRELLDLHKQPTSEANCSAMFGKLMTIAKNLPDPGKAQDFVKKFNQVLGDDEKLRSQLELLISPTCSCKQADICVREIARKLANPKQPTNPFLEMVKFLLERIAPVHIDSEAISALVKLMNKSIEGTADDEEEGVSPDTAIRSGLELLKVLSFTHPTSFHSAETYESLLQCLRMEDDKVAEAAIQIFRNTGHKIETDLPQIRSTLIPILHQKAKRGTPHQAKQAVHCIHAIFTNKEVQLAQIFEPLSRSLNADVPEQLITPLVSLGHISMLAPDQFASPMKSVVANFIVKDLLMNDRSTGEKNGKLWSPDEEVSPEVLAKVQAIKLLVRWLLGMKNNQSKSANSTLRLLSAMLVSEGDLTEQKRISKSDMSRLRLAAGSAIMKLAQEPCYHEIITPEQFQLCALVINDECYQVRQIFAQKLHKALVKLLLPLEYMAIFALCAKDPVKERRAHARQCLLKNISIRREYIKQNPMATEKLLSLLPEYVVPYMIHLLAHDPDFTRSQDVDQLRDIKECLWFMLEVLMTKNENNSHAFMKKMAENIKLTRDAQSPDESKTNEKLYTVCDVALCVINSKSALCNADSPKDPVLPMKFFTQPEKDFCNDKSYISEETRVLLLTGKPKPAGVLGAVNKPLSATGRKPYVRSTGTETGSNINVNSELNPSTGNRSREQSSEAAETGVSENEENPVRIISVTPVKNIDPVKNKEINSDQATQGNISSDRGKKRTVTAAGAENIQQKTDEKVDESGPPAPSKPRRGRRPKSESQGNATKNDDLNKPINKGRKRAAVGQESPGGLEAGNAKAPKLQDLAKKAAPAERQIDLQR
UniProt Q8TBX8, sequence (Q8TBX8 whole entry, looked up): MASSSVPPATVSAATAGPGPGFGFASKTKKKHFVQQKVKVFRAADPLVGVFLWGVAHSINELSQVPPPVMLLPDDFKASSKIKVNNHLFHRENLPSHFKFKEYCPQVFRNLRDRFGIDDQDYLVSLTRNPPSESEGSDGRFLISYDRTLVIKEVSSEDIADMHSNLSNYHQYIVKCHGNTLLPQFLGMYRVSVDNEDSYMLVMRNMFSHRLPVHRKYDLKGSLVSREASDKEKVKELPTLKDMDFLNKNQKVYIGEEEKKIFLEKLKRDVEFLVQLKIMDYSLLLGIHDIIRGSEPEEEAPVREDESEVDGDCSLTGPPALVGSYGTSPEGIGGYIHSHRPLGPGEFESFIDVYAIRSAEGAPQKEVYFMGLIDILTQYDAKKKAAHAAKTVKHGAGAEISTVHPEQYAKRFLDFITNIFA

log2 fold change, active:
PIP4K2A (UniProt P48426) 0.301
PIP4K2C (UniProt Q8TBX8) 0.664

log2 fold change, inactive:
PUS1 (UniProt Q9Y606) -0.047
PTPN23 (UniProt Q9H3S7) -0.032
PDCD6IP (UniProt Q8WUM4) -0.053
PMS2 (UniProt P54278) 0.021
PSTPIP2 (UniProt Q9H939) -0.014
PUM1 isoform 3 (UniProt Q14671) -0.067
PICALM (UniProt Q13492) -0.055
PTPN1 (UniProt P18031) -0.029
PPP2R5C isoform 5 (UniProt Q13362) -0.001
POLD3 (UniProt Q15054) -0.031
PDS5A (UniProt Q29RF7) -0.075
PFN1 (UniProt P07737) 0
PLXNB2 (UniProt O15031) -0.004
PFAS (UniProt O15067) -0.028
PITRM1 isoform 2 (UniProt Q5JRX3) -0.023
PPP1R8 (UniProt Q12972) -0.01
PLEKHF1 (UniProt Q96S99) 0.013
PRKACB isoform 2 (UniProt P22694) -0.04
PDPK1 (UniProt O15530) -0.021
PIK3C3 (UniProt Q8NEB9) -0.013
PHOSPHO2 (UniProt Q8TCD6) -0.024
PFKP (UniProt Q01813) 0.005
PHKG2 (UniProt P15735) 0.015
PPCDC (UniProt Q96CD2) 0.034
PDE2A (UniProt O00408) 0.051
PRKCB isoform 2 (UniProt P05771) -0.01
PIP4P2 (UniProt Q8N4L2) -0.09
PHKA1 (UniProt P46020) 0.051
PIK3R2 (UniProt O00459) -0.004
PSMB9 (UniProt P28065) -0.25
PHACTR4 isoform 2 (UniProt Q8IZ21) 0.022
PI4K2A (UniProt Q9BTU6) 0.008
PDE4DIP isoform 4 (UniProt Q5VU43) -0.073
PDXDC1 (UniProt Q6P996) -0.128
PPIL2 (UniProt Q13356) -0.022
PRRC2A (UniProt P48634) 0.031
PCBP3 (UniProt P57721) -0.03

What follows are targets tested with Cc1cccc(CC(=O)N2CCc3c2ccc(-c2cn(C)c4ncnc(N)c24)c3F)n1 in the same assay as above.
Outline: as §1

log2 fold change, inactive:
PUS1 (UniProt Q9Y606) 0.027
PTPN23 (UniProt Q9H3S7) 0.023
PDCD6IP (UniProt Q8WUM4) 0.012
PMS2 (UniProt P54278) 0.037
PSTPIP2 (UniProt Q9H939) -0.027
PUM1 isoform 3 (UniProt Q14671) -0.026
PICALM (UniProt Q13492) -0.007
PTPN1 (UniProt P18031) 0.062
PPP2R5C isoform 5 (UniProt Q13362) -0.036
POLD3 (UniProt Q15054) -0.038
PIP4K2A (UniProt P48426) 0.005
PDS5A (UniProt Q29RF7) 0.125
PFN1 (UniProt P07737) 0.007
PLXNB2 (UniProt O15031) 0.031
PFAS (UniProt O15067) 0.019
PITRM1 isoform 2 (UniProt Q5JRX3) -0.062
PPP1R8 (UniProt Q12972) 0.091
PLEKHF1 (UniProt Q96S99) 0.026
PRKACB isoform 2 (UniProt P22694) -0.131
PIP4K2C (UniProt Q8TBX8) -0.032
PDPK1 (UniProt O15530) -0.211
PIK3C3 (UniProt Q8NEB9) 0.133
PHOSPHO2 (UniProt Q8TCD6) -0.002
PFKP (UniProt Q01813) -0.012
PHKG2 (UniProt P15735) -0.107
PPCDC (UniProt Q96CD2) 0.19
PDE2A (UniProt O00408) 0.041
PRKCB isoform 2 (UniProt P05771) 0.021
PIP4P2 (UniProt Q8N4L2) -0.009
PHKA1 (UniProt P46020) -0.047
PIK3R2 (UniProt O00459) -0.016
PSMB9 (UniProt P28065) 0.022
PHACTR4 isoform 2 (UniProt Q8IZ21) -0.196
PI4K2A (UniProt Q9BTU6) 0.014
PDE4DIP isoform 4 (UniProt Q5VU43) 0.05
PDXDC1 (UniProt Q6P996) 0.062
PPIL2 (UniProt Q13356) 0.054
PRRC2A (UniProt P48634) -0.058
PCBP3 (UniProt P57721) 0.026
